Results on five compounds are retold here after PubChem BioAssay (Tox21).

Values joined by “and” are separate entries in the source; they are usually repeats but may differ in a detail not shown here. Equal entries are not always repeated. Inconclusive results are not listed. Active and inactive are the calls of the source. Unless noted, calls come from the whole dose curve; as a rule, active = well fitted curve in the direction sought with a large enough effect in the repeat runs; inconclusive = weak or mixed curves; inactive = no such curve, though single readings can be large; an effect the other way counts as inactive or inconclusive.

A short description of test [1]: qHTS assay to identify small molecule antagonists of the estrogen receptor alpha (ER-alpha) signaling pathway using the BG1 cell line in the presence of 0.1 nM 17-beta-estradiol - cell viability counter screen (AID 1259241). Note: nearly all actives have a fitted effect of over 40% in size. The essentials:
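Following 5 days in phenol red-free medium with charcoal-stripped serum, VM7Luc4E2 cells received test compounds alongside 0.1 nM 17beta-estradiol (final) at 37C for 22 hr. Live cells were then quantified via protease-substrate fluorescence.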

Test [2] is described as follows: qHTS assay to identify small molecule HDAC inhibitors (AID 1259364).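 Note: wild-type HCT-116 cells with endogenous class I/II HDAC activity; top concentration of the series differs between compounds; nearly all actives have a fitted effect of over 45% in size.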 In outline: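 HCT-116 wt cells, 1,500/well, overnight attach. Compounds (DMSO) 2 h, 37 °C. HDAC-Glo I/II, 30 min RT. Luminescence.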
On the technique in general: qHTS replaces the single test concentration by a dilution series.

The nature of test [3]: qHTS assay to identify small molecule HDAC inhibitors - cell viability counter screen (AID 1259365). Note: series mostly up to about 92 µM; nearly all actives have a fitted effect of over 50% in size. In outline:
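HCT-116 wild-type, overnight attachment; 2hr drug exposure, 37C; CellTiter-Glo luminescent ATP readout after 30min RT.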

Test [4] can be described thus: qHTS assay to identify small molecule agonists of the sonic hedgehog signaling (Shh) pathway - cell viability counter screen (AID 1259366). Note: nearly all actives have a fitted effect of over 50% in size. Note: potency is the fitted concentration of half-maximal effect. In outline: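 Compounds in DMSO were pin-transferred onto 3T3 Gli1-Luc cells that had settled 4hr; plates then stood 24hr at 37C and 5% CO2. One hour before the end, CellTiter-Fluor was added and fluorescence recorded.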
A short description of test [5]: qHTS assay to identify small molecule agonists of the sonic hedgehog signaling (Shh) pathway (AID 1259368; calls by dose curve;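 note: NIH/3T3-derived 3T3Gli1-Luc cells carrying a stable Gli1-driven firefly luciferase reporter; series mostly up to about 92 µM; nearly all actives have a fitted effect of over 15% in size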). In outline:
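Following a 24 hr incubation with DMSO-dissolved compounds at 37 C, 5% CO2, Gli1-Luc NIH/3T3-derived cells received luciferase reagent for 30 min at room temperature prior to luminescence measurement.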

The nature of test [6]: qHTS assay to identify small molecule antagonists of the sonic hedgehog signaling (Shh) pathway (AID 1259369; calls by dose curve; note: nearly all actives have a fitted effect of over 45% in size). In outline: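 Read-out is luminescence from a firefly luciferase gene controlled by the Gli1 response element, in 3T3Gli1-Luc cells pre-incubated 4hr then exposed to compounds and conditioned medium for 24hr.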
In test [7] the target is Estrogen receptor beta (Homo sapiens) (UniProt Q92731). Briefly: qHTS assay to identify small molecule agonists of the estrogen receptor beta (ER-beta) signaling pathway (AID 1259377; active = well fitted activation curve with a large enough effect in the signal ratio in the repeat runs, not every such curve was filed as active; the % refers to the signal ratio). The essentials:
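qHTS in ER-beta-UAS-bla HEK293T cells: 6 hr settling, then 16 hr compound at 37C, then LiveBLAzer substrate 2 h at RT before fluorescence reading.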

Test [8] has the same target. Briefly: qHTS assay to identify small molecule antagonists of the estrogen receptor beta (ER-beta) signaling pathway (AID 1259378; active = well fitted inhibition curve with a large enough effect in the signal ratio in the repeat runs, not every such curve was filed as active; the % refers to the signal ratio). The essentials: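 ER-beta-UAS-bla HEK293T (GripTite) cells in 2% charcoal-stripped FBS medium were preincubated 6 hr at 37C, dosed with compound, then stimulated with 1 nM E2 (final) for 16 hr; beta-lactamase reporter read by B/G FRET fluorescence after 2 hr substrate loading.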

A short description of test [9]: qHTS assay to identify small molecule agonists of the androgen receptor (AR) signaling pathway in the presence of an antagonist - cell viability counter screen (AID 1259379).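 Note: MDA-kb2 human breast cancer cells carrying an MMTV luciferase reporter; series mostly up to about 92 µM; nearly all actives have a fitted effect of over 25% in size.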 The essentials: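 Each compound was tested at 15 concentrations on MDA-kb2 cells in the presence of 3.0uM nilutamide. Viability was measured by CellTiter-Fluor fluorescence after a 16 hr incubation at 37C in a CO2-free atmosphere.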

Test [10] in a line: qHTS assay to identify small molecule agonists of the estrogen receptor beta (ER-beta) signaling pathway - cell viability counter screen (AID 1259380). Note: nearly all actives have a fitted effect of over 30% in size. The essentials:
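Compounds dissolved in DMSO were pin-transferred onto ER-beta-UAS-bla HEK293T cells that had settled 6 hr, and exposure ran 16 hr at 37C. Following the reporter read, CellTiter-Glo luminescence after 30 min at room temperature indicated cytotoxicity.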

A short description of test [11]: qHTS assay to identify small molecule antagonists of the estrogen receptor beta (ER-beta) signaling pathway - cell viability counter screen (AID 1259382). Note: series mostly up to about 92 µM; nearly all actives have a fitted effect of over 55% in size. In outline:
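CellTiter-Glo ATP luminescence measured after the LiveBLAzer read in the same wells; ER-beta-UAS-bla HEK293T cells, 16 hr compound treatment with 1nM 17-beta-estradiol agonist at 37C, 5% CO2.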

The target of test [12] is Estrogen receptor (Homo sapiens) (UniProt P03372). The test can be described thus: qHTS assay to identify small molecule agonists of the estrogen receptor alpha (ER-alpha) signaling pathway in the presence of an antagonist (AID 1259383; calls by dose curve; note: top concentration of the series differs between compounds; nearly all actives have a fitted effect of over 15% in size). The essentials: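 Luminescent ERE-luciferase reporter, VM7Luc4E2 cells (endogenous ER-alpha); 10.0nM ICI-182,780 final; 15-point compound titration; 22hr at 37C; ONE-Glo, 30min RT.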

The nature of test [13]: qHTS assay to identify small molecule agonists or antagonists of the thyroid stimulating hormone receptor (TSHR) signaling pathway - wild type cell line counter screen (AID 1259384; calls by dose curve). In outline:
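Wild-type HEK293 cells were plated 18 h at 37 C/5% CO2, pin-dosed with compound plus Ro20-1724 medium, held 30 min at room temperature, then given cAMP-d2 and anti-cAMP-cryptate; fluorescence was read after 1 h. Fifteen concentrations, triplicate.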

The target in test [14] is Thyrotropin receptor (Homo sapiens) (UniProt P16473). Briefly: qHTS assay to identify small molecule antagonists of the thyroid stimulating hormone receptor (TSHR) signaling pathway (AID 1259385; calls by dose curve; note: nearly all actives have a fitted effect of over 20% in size; note: potency is the fitted concentration of half-maximal effect). In outline: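 TSHR-HEK293 cells were plated and held 18 h at 37C/5% CO2, then given compound plus Ro20-1724 and stimulated with TSH at 1.5 ng/mL final. After 30 min at room temperature, cAMP was detected with cAMP-d2/anti-cAMP-cryptate (1 h) by fluorescence.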

The target of test [15] is Estrogen receptor (Homo sapiens) (UniProt P03372). The test can be described thus: qHTS assay to identify small molecule antagonists of the estrogen receptor alpha (ER-alpha) signaling pathway using the BG1 cell line in the presence of 0.1 nM 17-beta-estradiol (AID 1259244). Note: nearly all actives have a fitted effect of over 50% in size. The essentials: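 Luciferase signal from VM7Luc4E2 ERE-reporter cells, co-dosed with test compound and 0.1 nM final 17beta-estradiol for 22 h, read with ONE-Glo.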

Test [16] is described as follows: qHTS assay to identify small molecule antagonists of the sonic hedgehog signaling (Shh) pathway - cell viability counter screen (AID 1259367). Note: nearly all actives have a fitted effect of over 55% in size. The essentials:
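Cytotoxicity was assessed in parallel with Shh reporter activity by measuring live-cell protease fluorescence (CellTiter-Fluor) in NIH/3T3 cells stably carrying Gli1-Luc, treated with compound under conditioned medium stimulation for 23 hr plus 1 hr reagent incubation.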

Sequence of Estrogen receptor beta (Homo sapiens) (Q92731 whole entry, looked up): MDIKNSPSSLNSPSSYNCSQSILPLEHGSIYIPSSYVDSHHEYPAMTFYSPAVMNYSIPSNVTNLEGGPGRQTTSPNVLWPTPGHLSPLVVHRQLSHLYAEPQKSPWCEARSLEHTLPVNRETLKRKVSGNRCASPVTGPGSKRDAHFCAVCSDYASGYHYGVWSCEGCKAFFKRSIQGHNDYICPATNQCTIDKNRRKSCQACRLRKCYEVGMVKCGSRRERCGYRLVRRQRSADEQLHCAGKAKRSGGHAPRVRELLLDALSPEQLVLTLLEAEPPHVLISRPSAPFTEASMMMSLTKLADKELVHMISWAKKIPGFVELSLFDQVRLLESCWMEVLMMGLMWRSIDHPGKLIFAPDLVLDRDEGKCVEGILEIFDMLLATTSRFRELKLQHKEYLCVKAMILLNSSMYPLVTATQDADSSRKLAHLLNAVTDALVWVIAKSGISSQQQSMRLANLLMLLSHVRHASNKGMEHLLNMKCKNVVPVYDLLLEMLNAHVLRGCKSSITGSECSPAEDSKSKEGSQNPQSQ
Sequence of Estrogen receptor (Homo sapiens) (P03372 whole entry, looked up): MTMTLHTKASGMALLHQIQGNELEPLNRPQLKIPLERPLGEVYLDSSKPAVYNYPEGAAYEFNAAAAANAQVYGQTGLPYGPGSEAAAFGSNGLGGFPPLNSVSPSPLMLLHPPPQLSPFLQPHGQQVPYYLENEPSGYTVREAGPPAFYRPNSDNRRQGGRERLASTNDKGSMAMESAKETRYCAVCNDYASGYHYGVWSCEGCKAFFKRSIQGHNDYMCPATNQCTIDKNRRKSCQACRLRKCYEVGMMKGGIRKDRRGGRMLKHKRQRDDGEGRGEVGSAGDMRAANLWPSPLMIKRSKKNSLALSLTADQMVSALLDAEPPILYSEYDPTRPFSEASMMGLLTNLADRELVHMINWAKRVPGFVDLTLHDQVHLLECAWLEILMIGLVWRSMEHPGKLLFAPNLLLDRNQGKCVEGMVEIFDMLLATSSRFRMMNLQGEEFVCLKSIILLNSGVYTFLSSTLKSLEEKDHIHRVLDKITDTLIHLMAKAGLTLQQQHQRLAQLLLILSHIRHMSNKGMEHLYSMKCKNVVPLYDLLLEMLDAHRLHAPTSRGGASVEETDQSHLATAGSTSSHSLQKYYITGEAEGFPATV
Sequence of Thyrotropin receptor (Homo sapiens) (P16473 whole entry, looked up): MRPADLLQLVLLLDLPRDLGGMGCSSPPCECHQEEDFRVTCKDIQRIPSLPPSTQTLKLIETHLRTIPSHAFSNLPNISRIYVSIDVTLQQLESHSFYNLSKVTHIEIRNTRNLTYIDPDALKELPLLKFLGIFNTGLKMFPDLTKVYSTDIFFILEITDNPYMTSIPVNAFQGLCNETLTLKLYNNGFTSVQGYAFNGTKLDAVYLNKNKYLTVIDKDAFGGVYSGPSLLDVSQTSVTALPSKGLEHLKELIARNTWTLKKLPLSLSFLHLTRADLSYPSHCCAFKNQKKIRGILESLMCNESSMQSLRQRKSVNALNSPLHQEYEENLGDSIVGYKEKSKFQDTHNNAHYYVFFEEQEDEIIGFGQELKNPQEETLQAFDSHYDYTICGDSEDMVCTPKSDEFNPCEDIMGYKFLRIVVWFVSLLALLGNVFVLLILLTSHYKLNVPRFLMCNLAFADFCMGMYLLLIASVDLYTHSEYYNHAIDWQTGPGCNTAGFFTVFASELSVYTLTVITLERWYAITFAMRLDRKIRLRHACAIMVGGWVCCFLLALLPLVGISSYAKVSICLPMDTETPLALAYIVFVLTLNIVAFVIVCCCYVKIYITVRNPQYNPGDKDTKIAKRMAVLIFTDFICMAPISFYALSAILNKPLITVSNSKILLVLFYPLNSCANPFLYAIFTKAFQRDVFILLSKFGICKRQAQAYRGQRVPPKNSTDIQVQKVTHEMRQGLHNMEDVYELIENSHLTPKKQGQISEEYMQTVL

Take `CCCCCCCCCCCCN(C)C`: the Potency result in [1], in test [2], in test [3], in test [4], in test [5] and in test [6] was “inactive” throughout. Also, the Potency entry in test [7], in test [8], in [9], in test [10], in test [11] and in test [12] was “inactive” in each case. Also, the Potency result in test [14] was “inactive”. Besides, in test [13], the call was inactive.

Regarding `O=C=NC1CCCCC1`, the Potency result in [1], in test [15], in [2], in test [3], in test [4] and in [16] was “inactive” each time. The Potency result in test [5], in [6], in test [7], in [8], in test [9] and in test [10] was “inactive” each time. Besides, the Potency entry in test [11], in [12] and in test [14] was “inactive” in each case. Moreover, the compound was classed as inactive in test [13].

On to `O=[N+]([O-])/C=C/c1ccccc1`, for which the Potency result in test [1], in [2], in test [16], in test [5] and in [11] was “inactive” throughout. For the same compound, the Potency in test [4] was 5.54 µM (active) and 10.9 µM (active); in test [14], 27.8 µM (active) and 21.7 µM (active). Also, the result in [13] was inactive.

On to `C=CC(=O)OCC`, for which the Potency result in test [1], in test [15], in test [2], in test [3], in test [4] and in test [16] was “inactive” in each case. In addition, the Potency entry in test [5], in test [6], in test [10], in [11], in test [12] and in test [14] was “inactive” each time. In addition, the call in test [13] was inactive.

Consider `c1ccc2c(c1)-c1cccc3cccc-2c13`, for which the Potency result in test [1], in [2], in test [3], in [4], in [16] and in test [5] was “inactive” in each case. Further, the Potency entry in [6], in test [7], in test [8], in test [9], in test [10] and in [11] was “inactive” each time. The Potency result in [14] was “inactive”. The compound was called inactive in [13].
